# Measured values from PubChem BioAssay (NCATS).
# Values joined by “and” are separate entries in the source; they are usually repeats but may differ in a detail not shown here. Equal entries are not always repeated. Records with an inconclusive call do not appear. Unmarked numbers belong to inactive results. Calls come from the whole dose curve; as a rule, active = well fitted curve in the direction sought with a large enough effect in the signal ratio, with a control signal flat; inconclusive = small, poorly fitted or top-dose-only effect, or a change in a side signal; inactive = no such curve, though single readings can be large or run the other way; the % refers to the signal ratio.
# Molecular target: Glucocorticoid receptor (Homo sapiens) (UniProt P04150)
# Sequence (P04150 whole entry, looked up): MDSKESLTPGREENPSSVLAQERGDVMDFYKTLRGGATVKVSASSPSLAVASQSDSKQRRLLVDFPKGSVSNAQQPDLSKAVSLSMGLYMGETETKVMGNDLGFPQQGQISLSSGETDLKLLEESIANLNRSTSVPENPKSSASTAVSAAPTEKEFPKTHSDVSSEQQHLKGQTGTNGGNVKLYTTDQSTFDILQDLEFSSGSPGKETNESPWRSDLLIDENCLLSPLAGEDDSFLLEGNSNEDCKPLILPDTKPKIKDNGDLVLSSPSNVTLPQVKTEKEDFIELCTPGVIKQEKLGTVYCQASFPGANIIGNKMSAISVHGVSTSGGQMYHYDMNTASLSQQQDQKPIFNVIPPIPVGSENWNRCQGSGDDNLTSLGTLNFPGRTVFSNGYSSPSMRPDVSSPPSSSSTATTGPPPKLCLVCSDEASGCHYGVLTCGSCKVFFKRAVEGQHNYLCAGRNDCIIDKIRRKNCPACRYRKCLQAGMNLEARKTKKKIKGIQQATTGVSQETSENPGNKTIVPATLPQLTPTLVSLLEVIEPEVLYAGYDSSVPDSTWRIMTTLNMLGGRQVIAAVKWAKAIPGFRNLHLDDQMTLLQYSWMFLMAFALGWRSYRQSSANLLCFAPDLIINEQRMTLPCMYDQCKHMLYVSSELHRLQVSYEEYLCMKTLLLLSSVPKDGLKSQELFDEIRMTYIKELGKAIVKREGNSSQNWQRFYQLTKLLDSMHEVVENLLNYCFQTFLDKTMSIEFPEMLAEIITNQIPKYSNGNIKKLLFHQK
# Experiment: qHTS assay for small molecule agonists of glucocorticoid receptor signaling (AID 588532)
# Details: HeLa MMTV-bla, beta-lactamase ratio, agonist, 18 h; stronger effect = higher value; percent of dexamethasone control, DMSO zero
# From the text: NIH Chemical Genomics Center [NCGC] U.S. Environmental Protection Agency [EPA] National Institutes of Environmental Health Sciences [NIEHS] National Toxicology Program [NTP] NCGC Assay Overview The Glucocorticoid receptor (GR), a nuclear receptor subfamily member and its natural ligands includes […] etc. The GR is a validated drug target for inflammation. GR ligands such as dexamethasone are clinically available as anti-inflammatory drugs. Glucocorticoids implicate role in carbohydrate, protein and lipid metabolisms and programmed cell death. They are also a component of many chemotherapy regimens for the treatment of leukemias, lymphomas, and myelomas because of their role in the induction of apoptosis.
# NCGC Assay Protocol Summary Using a beta-lactamase reporter-gene under control of glucocorticoid response element (GRE), a cell-based assay [CellSensor MMTV-bla HeLa cell line assay developed by Invitrogen] was used to measure GR ligands signaling. CellSensor MMTV-bla HeLa cells were used with assay medium containing 1% charcoal/dextran treated FBS, 0.1 mM NEAA, 1 mM sodium pyruvate and 25mM HEPES. The assay was performed in clear bottom black Greiner 1536-well plates. Dexamethasone and Mifepristine were used in the screen as agonist and antagonist positive controls respectively. Library compounds were measured for their ability to stimulate the reporter gene activity. Compounds were screened in a titration series in 1536-well format. The fluorescence intensity (405 nm excitation, 460/530 nm emission) was measured using an EnVision plate reader. Data was normalized relative to Dexamethasone control (0.1 uM, 100%), and DMSO only wells (basal, 0%). Concentration-response titration points for each compound were fitted to the Hill equation yielding concentrations of half-maximal stimulation (EC50) and maximal response (efficacy) values. qHTS protocol for GR beta-lactamase assay in agonist mode [Step] [Parameter] [Value] [Description] 1. Reagent; 6 uL; 1500 cells/well 2. Incubation; 37 C for 3-5 hrs 3. Compounds; 23 nL; 0.59 nM to 92 uM 4. Controls (Dexamethasone); 23 nL, - One column with dose response, start 4.6uM, 1:3 dilutions in duplicates - Final concentrations of 0.1 uM and 2 nM in two columns 5. Incubation; 37 C for 18 hrs 6. Detection reagent; 1 uL of CCF4-dye 7. Incubation; RT for 2 hrs 8. Detection; Fluorescence; Envision plate reader
row,Structure (SMILES),activation
1,ClC1=C(Cl)C2(Cl)C3C4C=CC(C4)C3C1(Cl)C2(Cl)Cl (stereo not given),16.6%
2,ClCBr,-4.32%
3,Clc1ccc2ccccc2c1,-0.849%
4,C=CC(N)=O,-1.03% and 0.342%
5,CC(Cl)Cl,-9.28%
6,CNC(=O)O/N=C/C(C)(C)SC,-4.75% and -0.357% and -10.4%
7,O=C(Cl)/C=C/C(=O)Cl,18.2%
8,CCS(=O)CCSP(=O)(OC)OC (stereo not given),2.31%
9,N#CCCCl,-5% and -0.386%
10,CC(C)N1C(=O)c2ccccc2NS1(=O)=O,4.24%
11,Brc1ccccc1,-10.5% and -5.75%
12,Clc1cc(Cl)c(-c2cc(Cl)c(Cl)cc2Cl)cc1Cl,0.333% and 5.15%
13,CNC(=O)Oc1cccc2c1OC(C)(C)O2,-2.85%
14,CCOc1ccc(N)cc1,2.46%
15,O=C=NC1CCCCC1,10.3%
16,ClC1=C(Cl)C2(Cl)C3C(Cl)C=CC3C1(Cl)C2(Cl)Cl (stereo not given),0.68%
17,CCCCOC(=O)c1ccccc1C(=O)OCCCC,-1.41% and -0.473%
18,COC(=O)NC(=S)Nc1ccccc1NC(=S)NC(=O)OC,7.06% and -4.28%
19,C=CC(=C)C,-4.98%
20,O=S1OCC2C(CO1)C1(Cl)C(Cl)=C(Cl)C2(Cl)C1(Cl)Cl (stereo not given),7.98%

row,Structure (SMILES),activation
1,S=C=Nc1cccc2ccccc12,2.48%
2,c1ccc(N=Nc2ccccc2)cc1,3.39%
3,c1ccc(-c2ccccc2)cc1,-0.478% and -3.49%
4,CCc1cccc(CC)c1N(COC)C(=O)CCl,0.967% and -3.2%
5,CCSC(=O)Cl,17.3%
6,N#Cc1c(Cl)cccc1Cl,0.597%
7,CC(C)(C)C(=O)C(Oc1ccc(Cl)cc1)n1cncn1 (stereo not given),-3.08% and -1.34%
8,c1ccc2c(c1)CCCC2,3.9%
9,ClC1=C(Cl)C2(Cl)C3C4CC(C5OC45)C3C1(Cl)C2(Cl)Cl (stereo not given),-5.87%
10,C[C@]12CC[C@H]3[C@@H](CCC4=CC(=O)CC[C@@]43C)[C@@H]1CC[C@@H]2O,-9.17%
11,c1nc[nH]n1,11.9%
12,C=CC1CC=CCC1 (stereo not given),-1.79% and -4.91%
13,Cc1cccc(C#N)c1,-3.56%
14,Nc1ccc(Br)cc1,-2.07%
15,Oc1ccc(Cl)cc1Cl,-5.35% and -2.01%
16,O=C(O)COc1cc(Cl)c(Cl)cc1Cl,-6.14%
17,[O-][Br+2]([O-])O,11.8% and -3.56%
18,ClC(Cl)=C(c1ccc(Cl)cc1)c1ccc(Cl)cc1,4.56% and 6.94% and 2.36%
19,CCCSC(=O)Cl,2.44%
20,CC(C)(c1ccccc1)c1ccc(O)cc1,2.95% and 9.77%
